Screens (PubChem BioAssay)
HT1080 IDH1KD tx: toxicity to HT-1080 IDH1 knockdown cells (counter line) | HT-1080 IDH1 knockdown viability, ATP luminescence, 48 h | Potency, µM (series often up to 46.1 µM), inactives show top-dose activity, negative = toxicity, usual class: cytotoxic | 2% of 360,000 active;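 also: potency is read from the fitted curve at half-maximal effect; 0% = DMSO wells and -100% = cell-free medium wells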
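Luminescent ATP read-out (CellTiter-Glo, 10 min at room temperature) after 48 h compound exposure at 37 °C gave viability of IDH1-knockdown HT-1080 cells. Activity was normalised to DMSO and cell-free wells, then fitted as concentration-response curves.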
IL1B secr inh: inflammasome signaling inhibition, IL-1 beta readout. THP-1 LPS/ATP IL-1B secretion, AlphaLISA, 16 h; hits give low values. activity change, % at 57.5 µM. 4.7% of 360,000 active. AID 743279; in the data active = activity change below about -50%; inconclusive = mostly about -30% to -49%
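Secreted IL-1B measured by AlphaLISA bead assay after 16 h compound exposure of THP-1 cells; compounds (final up to 57.5 uM) added 1 h before LPS (250 ng/mL) and ATP (1.25 mM) stimulation; lower signal means less secretion.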
DT40 TDP1 CPT: DT40-hTDP1 cell growth loss with CPT | 12% of 420,000 active | Potency, µM (highest dose often 46.2 µM), for the others: at the top dose activity change, negative = growth inhibition, actives largely listed as inhibitors | chicken DT40 Tdp1-/-;hTDP1 cells + 20 nM CPT, ATP luminescence, 48 h; also: potency is read from the fitted curve at half-maximal effect; nearly all actives have a fitted effect of over 55% in size
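Chicken DT40 Tdp1-/- cells complemented with human TDP1, 400 cells/well, exposed to compounds plus 20 nM camptothecin for at least 48 h at 37 C; viability read as ATP content by CellTiter-Glo luminescence.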
DT40 TDP1 no CPT: qHTS for Inhibitors of human tyrosyl-DNA phosphodiesterase 1 (TDP1): qHTS in cells in absence of CPT; DT40 Tdp1-/- hTDP1 cells, no CPT, ATP luminescence, 48 h; Potency, µM (highest dose often 46.2 µM), for the others: at the highest dose activity change, negative = growth inhibition, most hits filed as inhibitors; 15% of 420,000 active; AID 686978, 2013; also: potency is read from the fitted curve at half-maximal effect; nearly all actives have a fitted effect of over 55% in size
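Chicken DT40 Tdp1-/- cells complemented with human TDP1, screened without camptothecin (DMSO vehicle only), 400 cells/well. Compounds pin-transferred, cells incubated at 37 °C for at least 48 hr. Growth read as ATP-dependent luminescence (CellTiter-Glo, 30 min at RT).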
HT1080-NT tox: kills 2HG-producing HT-1080-NT fibrosarcoma cells; HT-1080-NT fibrosarcoma viability, CellTiter-Glo ATP luminescence, 48 h; Potency, µM (titrated, usually from 46.1 µM), for the others: at the highest dose activity, negative = less viability, actives largely listed as cytotoxic; 1.6% of 360,000 active; AID 686970;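 also: NT is the 2HG producing partner of a matched IDH1 knockdown line; potency is read from the fitted curve at half-maximal effect; 0% = DMSO-treated cells and -100% = media-only wells without cells; nearly all actives have a fitted effect of over 55% in size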
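Compounds were tested in concentration-response format on HT-1080-NT cells for 48 hours at 37 degrees C. Cell viability came from CellTiter-Glo luminescence; curves were classified by r2, response magnitude and activity.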
The depositor's hits bear a star; i = inactive; ? = inconclusive; nt = not tested or not shown; [ ] = another dose, or the depositor's remark. This is a sample that favours compounds with a hit; in the whole collection about 19% have one here. Unless noted, calls follow the shape of the dose curve; as a rule, active = well fitted curve in the direction sought with a large enough effect; inconclusive = small, poorly fitted or top-dose-only effect, or another doubt; inactive = no such curve, though single readings can be large; an effect the other way counts as inactive or inconclusive. Unless noted, % is scaled to controls: 0 for no effect and ±100 for the full control effect.

SMILES	HT1080 IDH1KD tx	IL1B secr inh	DT40 TDP1 CPT	DT40 TDP1 no CPT	HT1080-NT tox
CCc1nnc(N2C(=O)c3cccc4cccc(c34)C2=O)s1	-3%	26	-4%	?	-1%
CC(=O)/C(C#N)=C1\NC(=O)C(Cc2ccccc2)S1 (stereo not given)	?	-1	?	?	-6%
COc1ccc(-c2noc(N3CCC(C(=O)N(C)c4cc(Cl)ccc4OC)CC3)n2)cc1	nt	nt	16µM*	?	nt
CC(C)c1ccc(NC2CCCN(C(=O)c3cccs3)C2)cc1 (stereo not given)	-5%	-20	21µM*	?	1%
O=C(Nc1ccc(Br)cc1)C(Cc1ccccc1)NS(=O)(=O)c1cccc2nsnc12 (stereo not given)	nt	nt	-29%	-28%	nt
Oc1ccc(C[C@H]2CN([C@@H](Cc3ccc(O)cc3)CN3CCC[C@@H]3CN3C(=S)NC[C@@H]3Cc3ccccc3)C(=S)N2CCc2ccccc2)cc1	?	?	9.2µM*	10µM*	?
CCn1ccc(C(=O)Nc2ccccc2SC)n1	26%	-8	-9%	-21%	16%
CC(C)CCNC(=O)Cn1c(-c2cccs2)cc2cc(F)ccc21	nt	nt	-25%	-22%	nt
COC(=O)[C@H]1C[C@H](OC(=O)NCc2ccco2)[C@@]2(O)CN(S(=O)(=O)c3ccc(C)cc3)CC2[C@H]1C(=O)OC (stereo not given in full)	9%	-64*	?	?	3%
Cc1c(Cl)cccc1NC(=O)Nc1nnc(N(C)Cc2ccccc2)s1	nt	nt	?	-27%	nt
COc1ccccc1CNC(=O)CSc1ccc(C)cc1	7%	4	?	?	0%
COc1cc(NC(=O)CSc2nc3[nH]ncc3c(=O)n2-c2ccccc2)cc(OC)c1OC	-9%	?	?	26µM*	0%
Cc1ccsc1/C=C/c1ccc2ccccc2n1	-7%	-20	?	?	-7%
O=c1cc(-c2ccccc2[N+](=O)[O-])oc2ccccc12	12µM*	43	16µM*	23µM*	?
O=C(COC(=O)COc1ccccc1)Nc1ncc([N+](=O)[O-])s1	-3%	0	23µM*	?	4%
COc1ccccc1/C=C/c1ccc2ccccc2n1	nt	nt	?	16µM*	nt
C=CCn1c(=NC(=O)c2ccccc2[N+](=O)[O-])sc2cc(S(C)(=O)=O)ccc21	-6%	-2	16µM*	21µM*	-11%
CCC1(CC)NC(=O)N(CC(=O)OCC(=O)Nc2cc(OC)ccc2OC)C1=O	0%	-11	-2%	2%	-8%[9.24 µM]
Cc1ccc(NC(=O)Nc2cnccn2)cc1	4%	-2	-18%	18%	24%
COC(=O)C1=C(C)NC(C)=C(C(=O)OCCCN2CCC(c3ccccc3)(c3ccccc3)CC2)[C@H]1c1cccc([N+](=O)[O-])c1	nt	nt	12µM*	12µM*	nt
COc1ccccc1NC(=O)Nc1nnc(C(C)C)s1	4%	11	-4%	-19%	2%
COc1ccc(C2(CNC(=O)C(=O)Nc3cccc(C(F)(F)F)c3)CCCC2)cc1OC	nt	nt	21µM*	18µM*	nt
O=C(Nc1ccc(Cc2ccncc2)cc1)c1ccc(Cl)c([N+](=O)[O-])c1	3%[9.24 µM]	-73*	16µM*	18µM*	-17%
Cc1cc(=O)oc2cc(OCC(=O)N3CCC(C(N)=O)CC3)ccc12	4%	-3	11%	2%	0%
Cc1ccc(C(=O)N/N=C\c2ccc([N+](=O)[O-])o2)cn1	?	?	?	12µM*	-11%
SMILES	HT1080 IDH1KD tx	IL1B secr inh	DT40 TDP1 CPT	DT40 TDP1 no CPT	HT1080-NT tox
Cc1ccc2c(c1)N=C(c1ccc(Cl)cc1)CO2	-15%	11	?	23µM*	-10%
COc1ccccc1C(=O)NC(C)c1cccc2ccccc12 (stereo not given)	?	-24	8.2µM*	3.7µM*	?
CCc1cccc(CC)c1NC(=O)COC(=O)CC1c2ccccc2CCN1S(=O)(=O)c1ccc(F)cc1 (stereo not given)	8%	i	?	23µM*	0%
Cc1noc(C)c1CCC(=O)N1CCOc2ccc(CN3CCN(c4ccccn4)CC3)cc2C1	nt	nt	-2%[9.04 µM]	?	nt
CCCCOC(=O)/C(=C/c1cn(C)c2ccccc12)NC(=O)c1ccc(OC)cc1	5%	32	2%	-22%	-9%
Cc1ccc(-n2[nH]c(C)c(/C=N/NC(=O)c3ccc(O)cc3O)c2=O)cc1	10µM*	220	12µM*	5.2µM*	2.1µM*
